Results: PubChem BioAssay
Activity calls are given as the source filed them. Unless noted, how the calls were made is not given here.

Legend:
[1] = liver-stage malaria parasite load reduction – cell-based, known kinase inhibitor set, luminescence, hepatoma host viability (AID 624392); conditions: Plasmodium liver stage in hepatoma cells, luciferase luminescence, concentration not given here; liver cell % of control: measured here: host liver cell viability; parasite % of control: stronger effect = lower value;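 further: infected cells incubated roughly two days before readout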
[2] = altered dexamethasone sensitivity, NF-kB reporter, cell-based, luciferase, IL-1B stimulus (AID 624486); conditions: IL-1B + dexamethasone, luminescence; percent of negative control (+Dex): actives lie on both sides, concentration not given here; z-score: measured here: IL-1B alone, no Dex;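 on percent of negative control (+Dex): 100% = mean signal of vehicle control wells on the plate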
[3] = C. elegans survival during P. aeruginosa infection – whole organism (AID 651566);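 further: tested at 14 µM; sign flipped so higher z means a lower ratio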; conditions: C. elegans killed by P. aeruginosa, survival ratio
[4] = pro-inflammatory signaling induction in mouse macrophages – cell-based, murine, luminescence (AID 652131); conditions: murine macrophage pro-inflammatory reporter, stronger effect = higher value
[5] = biological target: Cellular tumor antigen p53 (Homo sapiens) (UniProt P04637); test: GFP-p53 level modulators in HPV16+ cells – imaging, known kinase inhibitor set, EGFP/DsRed ratio (AID 1053116); conditions: GFP-p53 stability, stronger effect = higher value; EGFP object count: measured here: GFP-p53 positive objects count;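 further: cells exposed to compounds for 24 h at 37 °C before reading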
[6] = inducers of IRF3 signaling, differentiated THP-1 – cell-based, PMA-stimulated THP-1, luminescence (AID 1053176); conditions: PMA-differentiated THP-1, IRF3 reporter luminescence; stronger effect = higher value
[7] = MELAS cybrid and Rieske KO viability enhancers – cell-based, MELAS cybrids, Rieske KO mouse fibroblasts, CellTiter-Glo, primary screen (AID 1508586;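 active means mean z-score across replicates of 1.96 or higher in either the MELAS or the Rieske mutant cell line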;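 further: z relative to plate mean and SD of compound and empty wells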); conditions: low glucose
[8] = MELAS cybrid survival, CellTiter-Glo 48 h, stronger effect = higher value
[9] = Rieske KO mouse fibroblast survival, CellTiter-Glo 72 h

Sequence of Cellular tumor antigen p53 (Homo sapiens) (P04637 whole entry, looked up): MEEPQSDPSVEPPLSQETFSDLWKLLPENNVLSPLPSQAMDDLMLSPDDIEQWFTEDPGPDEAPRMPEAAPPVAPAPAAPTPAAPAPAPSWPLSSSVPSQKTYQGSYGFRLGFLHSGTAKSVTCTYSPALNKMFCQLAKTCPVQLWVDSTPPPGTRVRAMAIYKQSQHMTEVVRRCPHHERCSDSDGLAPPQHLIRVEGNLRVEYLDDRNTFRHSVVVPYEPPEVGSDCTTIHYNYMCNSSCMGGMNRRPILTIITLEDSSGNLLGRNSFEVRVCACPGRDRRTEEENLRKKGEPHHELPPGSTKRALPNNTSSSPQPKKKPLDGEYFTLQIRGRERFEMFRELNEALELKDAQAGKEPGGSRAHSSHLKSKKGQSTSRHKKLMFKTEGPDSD

| Structure (SMILES) | liver cell % of control [1] [%] | parasite % of control [1] | percent of negative control (+Dex) [2] | z-score [2] | z-score [3] | z-score [4] | EGFP object count [5] | EGFP/DsRed ratio [5] | fraction signal [6] | z-score [7, 8] | z-score [7, 9] |
| --- | --- | --- | --- | --- | --- | --- | --- | --- | --- | --- | --- |
| COc1ccccc1Nc1ncc(-c2ccccc2)o1 | 121 | 132% (inactive) | 243% (active) | 9.37 | -1.29 (inactive) | 5.36 (inactive) | 8.5 | 0.173 (inactive) | 0.001 (inactive) | 0.853 (inactive) | -0.618 |
| COc1cc(/C=N/Nc2ncnc3c2cnn3-c2ccccc2)ccc1O | 108 | 61% (inactive) | 92% (inactive) | 0.145 | 0.145 (inactive) | -0.075 (inactive) | 4.5 | 0.778 (inactive) | -0.007 (inactive) | 1.22 (inactive) | 0.165 |
| NC(=O)c1ccc(Oc2nccc(-c3c(-c4ccc(F)cc4)ncn3C3CCNCC3)n2)cc1 | 89.2 | 144% (inactive) | 96% (inactive) | 0.125 | 0.14 (inactive) | 0.154 (inactive) | 8.5 | 0.173 (inactive) | -0.008 (inactive) | 0.243 (inactive) | -0.477 |
| N#Cc1c(NC(=O)c2ccc(F)cc2)sc2c1CCCC2 | 159 | 137% (inactive) | 246% (active) | 14.3 | -0.855 (inactive) | 3.47 (inactive) | 6 | 0.0854 (inactive) | -0.006 (inactive) | -0.073 (inactive) | 0.00203 |
| CCn1c(-c2nonc2N)nc2c(C#CC(C)(C)O)nc(O[C@@H](CN)c3ccccc3)cc21 | 49.4 | 14.1% (inactive) | 132% (inactive) | 3.44 | 0.92 (inactive) | 1 (inactive) | 10.5 | 0.166 (inactive) | 0.0005 (inactive) | 1.1 | 4 |
| COc1ccc(-c2nn3ncccc3c2-c2ccnc(Nc3ccc4c(c3)OCCO4)n2)cc1 | 172 | 12.5% (active) | 79% (inactive) | -1.21 | 1.58 (inactive) | -0.248 (inactive) | 1.5 | 0.0413 (inactive) | 0.0025 (inactive) | 0.896 (inactive) | 0.839 |
| Cc1ccc(NC(=O)CC2CC2)cc1-c1ccc(C(=O)NCC2CC2)cc1 | 75.5 | 149% (inactive) | 98.5% (inactive) | 0.735 | -1.18 (inactive) | 0.093 (inactive) | 6 | 0.154 (inactive) | -0.006 (inactive) | -0.893 (inactive) | -0.555 |
| O/N=C1/CCc2cc(-c3nc(C4CCNCC4)[nH]c3-c3ccncc3)ccc21 | 105 | 174% (inactive) | 128% (inactive) | 0.995 | 0.24 (inactive) | 3.12 (inactive) | 1 | 0.00487 (inactive) | 0.001 (inactive) | -1.26 (inactive) | -0.635 |
| NC(=O)c1sc(-n2cnc3cc(C(F)(F)F)ccc32)cc1OCc1ccccc1Br | 109 | 113% (inactive) | 94.5% (inactive) | 0.595 | 0.64 (inactive) | -0.704 (inactive) | 10.5 | 0.407 (inactive) | -0.0005 (inactive) | 0.066 (inactive) | -0.5 |
| Cc1cc(O)cc(C)c1/C=C/c1cncc(C(=O)OC(C)(C)C)c1 | 60.8 | 116% (inactive) | 100% (inactive) | 0.33 | 0.75 (inactive) | -0.067 (inactive) | 34.5 | 0.559 (inactive) | 0.0035 (inactive) | 0.119 (inactive) | -0.153 |
| COc1cc(Nc2ncc(-c3ccccc3)o2)cc(OC)c1 | 105 | 156% (inactive) | 158% (inactive) | 5.51 | -1.38 (inactive) | 1.77 (inactive) | 3.5 | 0.0542 (inactive) | 0.0025 (inactive) | 0.0476 (inactive) | -0.415 |
| CC(C)(CO)CNC(=O)c1ccc2[nH]c(O)c(N=Nc3ccc(S(N)(=O)=O)cc3)c2c1 | 82.1 | 103% (inactive) | 93% (inactive) | -0.01 | -1.1 (inactive) | -0.381 (inactive) | 3 | 0.052 (inactive) | -0.004 (inactive) | -0.345 (inactive) | -0.442 |
| COc1cccc(-n2cnc3c(N/N=C/c4ccncc4)ncnc32)c1 | 88.9 | 105% (inactive) | 104% (inactive) | 0.5 | -1.34 (inactive) | -0.055 (inactive) | 1.5 | 0.0324 (inactive) | 0.0015 (inactive) | 2.14 (active) | 0.0192 |
| COc1cc(N2CCN(C(C)C)CC2)ccc1Nc1nc(Nc2ccc(F)cc2C(=O)NC[C@@H](O)CO)c2cc[nH]c2n1 | 85 | 330% (inactive) | 103% (inactive) | 0 | -0.875 (inactive) | -0.151 (inactive) | 3.5 | 0.273 (inactive) | 0 (inactive) | -0.811 (inactive) | 0.239 |
